Laboratory results taken from PubChem BioAssay (NCATS).
Several values for one entry are separate records, joined by “and”; a condition that tells them apart may be missing. Identical values can stand only once. Inconclusive results are not listed. Where a call stands in place of a potency, no number is given. Values without a mark were called inactive. Activity calls are given as the source filed them. Calls come from the whole dose curve.

assay: Cytotoxicity counterscreen for inhibitors of SARS-CoV-2 cell entry (AID 1645845); details: cell viability (SARS-CoV-2 entry assay cells); series mostly up to 57.1 µM; activity change, negative = cytotoxicity: at the top concentration; note: nearly all actives have a fitted effect of over 50% in size
Text: Assay Provider: Wei Zheng, Ph.D.
National Center for Advancing Translational Sciences, National Institute of Health, Rockville, MD.
SARS-CoV-2 spike protein, within the viral envelope, mediates viral attachment and infection of host cells. The SARS-CoV-2 spike protein specifically binds to the host receptor ACE2 (Angiotensin-converting enzyme 2). This interaction promotes endocytosis of the viral particle, additional events lead to viral-host cell membrane fusion and release of the viral contents, allowing viral replication.
While SARS-CoV-2 requires BSL-3 facilities for live virus work, pseudo-typed partices (PP) that incorporate SARS-CoV-2 spike proteins without replication elements could facilitate studies on viral entry mechanisms in a BSL-2 setting. This PP cell entry assay could also enable screening of small molecule compound libraries in BSL-2 setting to identify inhibitors of SARS-CoV-2 cell entry. To eliminate false positive compounds, ATP content cytotoxicity assay was screened in the same cell line.
SEQUENCE No. (e.g., 1, 2, 3, etc.); […] (e.g., Cells, Incubation, Reagent, etc.); VALUE and DESCRIPTION.
1. Cells. Seed 1500 HEK293-ACE2 cells (Expi293F with stable expression of human ACE2) in 2 uL/well media (DMEM, 10% FBS, 1x L-glutamine, 1x Pen/Strep, 1 ug/ml puromycin) in white 1536-well assay plates (Greiner #782073).
2. Incubation. Incubate at 37 C with 5% CO2 overnight (~16 h).
3. Compounds. Dispense 23 nL/well compounds in DMSO via pin transfer.
4. Incubation. Incubate for 1 h at 37C 5% CO2.
5. Reagent. Dispense 2 uL/well of media (DMEM, 10% FBS, 1x L-glutamine, 1x Pen/Strep, 1 ug/ml puromycin).
6. Incubation. Incubate at for 48h at 37C 5% CO2
7. Reagent. Dispense 4 uL/well of ATPLite 1step luminescence assay reagent (PerkinElmer #6016739).
8. Incubation. Incubate for 15 min at room temperature.
9. Detection. Read luminescence signal (Viewlux plate reader, PerkinElmer). Data was normalized with wells containing cells as 100%, and wells without cells (media only control) as 0%.
Potency is the fitted concentration of half-maximal effect.

Row | SMILES | outcome | Potency | activity change, negative = cytotoxicity
1 | O=C(O)C(=O)c1cn(Cc2ccccc2)c2ccc(-c3ccc(OC(F)(F)F)cc3)cc12 | inactive |  | 
2 | Cc1ccc(-c2cc(C(F)(F)F)nn2-c2ccc(S(N)(=O)=O)cc2)cc1 |  | inactive | 
3 | O=C(O)P(=O)(O)O | inactive |  | 
4 | NCC(CC(=O)O)c1ccc(Cl)cc1 (stereo not given) |  |  | 1.92% [at 0.702 µM]
5 | CCn1cc(C(=O)O)c(=O)c2cc(F)c(N3CCNCC3)cc21 |  | inactive | 
6 | Cn1c(CCCC(=O)O)nc2cc(N(CCCl)CCCl)ccc21 |  | inactive | 
7 | CN(C/C=C/C#CC(C)(C)C)Cc1cccc2ccccc12 | inactive |  | 
8 | NNc1nncc2ccccc12 |  | inactive | 
9 | CCN(CCO)CCCC(C)Nc1ccnc2cc(Cl)ccc12 (stereo not given) |  |  | -4.65% [at 5.25 µM] and -23.5% [at 5.25 µM]
10 | OCCN1CCN(CCCN2c3ccccc3Sc3ccc(C(F)(F)F)cc32)CC1 |  |  | 2.59%
11 | CN1C(CCl)Nc2cc(Cl)c(S(N)(=O)=O)cc2S1(=O)=O (stereo not given) | inactive |  | 
12 | CN1CCN(CCCN2c3ccccc3Sc3ccc(Cl)cc32)CC1 |  |  | -18.5%
13 | O=NN(CCCl)C(=O)NC1CCCCC1 |  | inactive | 
14 | Nc1nc2c(ncn2COCCO)c(=O)[nH]1 |  | inactive | 
15 | CC[C@H](C)C(=O)O[C@H]1C[C@@H](C)C=C2C=C[C@H](C)[C@H](CC[C@@H]3C[C@@H](O)CC(=O)O3)[C@H]21 |  | inactive | 
16 | Cc1ccc(O)c([C@H](CCN(C(C)C)C(C)C)c2ccccc2)c1 |  |  | 0.867%
17 | CN(C)CCOC(c1ccc(Cl)cc1)c1ccccn1 (stereo not given) |  |  | -25.7%
18 | CC(C)(C)NC(=O)[C@@H]1CN(Cc2cccnc2)CCN1C[C@@H](O)C[C@@H](Cc1ccccc1)C(=O)N[C@H]1c2ccccc2C[C@H]1O |  |  | 2.45%
19 | Nc1ccncc1 | inactive [at 114 µM] |  | 
20 | Cc1ccc(-n2nc(C(C)(C)C)cc2NC(=O)Nc2ccc(OCCN3CCOCC3)c3ccccc23)cc1 | inactive |  | 

Row | SMILES | outcome | Potency | activity change, negative = cytotoxicity
21 | CCCNC(=O)NS(=O)(=O)c1ccc(Cl)cc1 | inactive |  | 
22 | NCCC(O)(P(=O)(O)O)P(=O)(O)O | inactive |  | 
23 | COc1ccc([C@@H]2Sc3ccccc3N(CCN(C)C)C(=O)[C@@H]2OC(C)=O)cc1 |  | inactive | 
24 | c1ccc2c(c1)Nc1ccccc1S2 |  |  | -8.28%
25 | N[C@@H]1CONC1=O |  | inactive | 
26 | CC(CN(C)C)CN1c2ccccc2CCc2ccccc21 (stereo not given) | inactive |  | 
27 | CN(C)CCC=C1c2ccccc2CCc2ccccc21 |  |  | -23.5%
28 | C=CC(=O)Nc1cc2c(Nc3ccc(F)c(Cl)c3)ncnc2cc1OCCCN1CCOCC1 |  | 35.5 µM (active) | 
29 | COc1ccccc1Oc1c(NS(=O)(=O)c2ccc(C(C)(C)C)cc2)nc(-c2ncccn2)nc1OCCO |  |  | 2.56%
30 | CCC(C)n1ncn(-c2ccc(N3CCN(c4ccc(OC[C@H]5CO[C@](Cn6cncn6)(c6ccc(Cl)cc6Cl)O5)cc4)CC3)cc2)c1=O (stereo not given in full) |  |  | 3.29% [at 27.1 µM]
31 | CC1=NS(=O)(=O)c2cc(Cl)ccc2N1 | inactive |  | 
32 | C[C@@H](c1ncncc1F)C(O)(Cn1cncn1)c1ccc(F)cc1F (stereo not given in full) |  |  | 4.94%
33 | CN1CCN(C2=Nc3cc(Cl)ccc3Nc3ccccc32)CC1 |  | inactive | 
34 | CNS(=O)(=O)Cc1ccc2[nH]cc(CCN(C)C)c2c1 | inactive |  | 
35 | CCCCc1ncc(/C=C(\Cc2cccs2)C(=O)O)n1Cc1ccc(C(=O)O)cc1 | inactive |  | 
36 | COc1cc(C(=O)NCc2ccc(OCCN(C)C)cc2)cc(OC)c1OC | inactive |  | 
37 | COC(=O)Nc1nc2ccc(C(=O)c3ccccc3)cc2[nH]1 |  |  | -29.6%
38 | CC1=C(C(=O)O)N2C(=O)[C@@H](NC(=O)[C@H](N)c3ccc(O)cc3)[C@H]2SC1 |  |  | 3.07%
39 | Nc1ccn([C@@H]2O[C@H](CO)[C@@H](O)C2(F)F)c(=O)n1 |  |  | -14.5%
40 | COc1cc(NCc2ccc3nc(N)nc(N)c3c2C)cc(OC)c1OC |  | 11.2 µM (active) and 1.12 µM (active) | 
